About 8,800 targets were measured; listed, in parts, are those with a hit and a random draw of the rest. About 0.5% of all pairs of compound and target were hits. A number with no mark means an inactive call.

Sequence of UniProt Q96EP5 (Q96EP5 whole entry, looked up): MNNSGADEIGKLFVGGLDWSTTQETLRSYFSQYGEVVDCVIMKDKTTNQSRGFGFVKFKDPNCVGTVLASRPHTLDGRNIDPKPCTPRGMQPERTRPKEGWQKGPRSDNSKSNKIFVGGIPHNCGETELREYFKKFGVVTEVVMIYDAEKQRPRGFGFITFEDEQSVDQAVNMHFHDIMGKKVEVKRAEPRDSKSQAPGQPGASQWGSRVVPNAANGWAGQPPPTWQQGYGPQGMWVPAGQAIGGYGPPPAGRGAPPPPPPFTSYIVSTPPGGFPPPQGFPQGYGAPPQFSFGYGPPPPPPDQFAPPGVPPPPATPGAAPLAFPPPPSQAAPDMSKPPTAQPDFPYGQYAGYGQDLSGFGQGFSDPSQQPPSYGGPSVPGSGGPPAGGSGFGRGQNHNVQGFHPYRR
Sequence of UniProt P50416 (P50416 whole entry, looked up): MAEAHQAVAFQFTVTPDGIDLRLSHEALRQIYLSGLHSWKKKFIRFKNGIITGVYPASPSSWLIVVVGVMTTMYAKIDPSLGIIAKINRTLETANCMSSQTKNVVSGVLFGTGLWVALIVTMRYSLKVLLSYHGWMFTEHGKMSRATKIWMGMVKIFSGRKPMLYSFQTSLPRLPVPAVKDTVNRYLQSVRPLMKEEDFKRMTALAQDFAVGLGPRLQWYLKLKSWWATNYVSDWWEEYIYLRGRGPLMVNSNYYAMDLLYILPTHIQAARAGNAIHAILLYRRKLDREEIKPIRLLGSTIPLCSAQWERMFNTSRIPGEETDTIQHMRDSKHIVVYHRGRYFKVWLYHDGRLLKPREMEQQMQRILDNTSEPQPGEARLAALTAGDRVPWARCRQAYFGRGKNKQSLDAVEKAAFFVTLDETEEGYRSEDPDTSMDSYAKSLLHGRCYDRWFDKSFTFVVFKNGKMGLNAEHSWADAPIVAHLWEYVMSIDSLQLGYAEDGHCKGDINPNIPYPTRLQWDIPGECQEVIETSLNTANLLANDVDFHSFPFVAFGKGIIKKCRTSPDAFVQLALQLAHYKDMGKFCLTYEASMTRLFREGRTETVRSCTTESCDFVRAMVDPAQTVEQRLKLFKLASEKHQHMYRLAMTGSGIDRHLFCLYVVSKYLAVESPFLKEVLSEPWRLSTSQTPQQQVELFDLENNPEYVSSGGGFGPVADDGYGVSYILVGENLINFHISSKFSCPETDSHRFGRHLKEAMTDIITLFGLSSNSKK
Sequence of UniProt Q8IY22 (Q8IY22 whole entry, looked up): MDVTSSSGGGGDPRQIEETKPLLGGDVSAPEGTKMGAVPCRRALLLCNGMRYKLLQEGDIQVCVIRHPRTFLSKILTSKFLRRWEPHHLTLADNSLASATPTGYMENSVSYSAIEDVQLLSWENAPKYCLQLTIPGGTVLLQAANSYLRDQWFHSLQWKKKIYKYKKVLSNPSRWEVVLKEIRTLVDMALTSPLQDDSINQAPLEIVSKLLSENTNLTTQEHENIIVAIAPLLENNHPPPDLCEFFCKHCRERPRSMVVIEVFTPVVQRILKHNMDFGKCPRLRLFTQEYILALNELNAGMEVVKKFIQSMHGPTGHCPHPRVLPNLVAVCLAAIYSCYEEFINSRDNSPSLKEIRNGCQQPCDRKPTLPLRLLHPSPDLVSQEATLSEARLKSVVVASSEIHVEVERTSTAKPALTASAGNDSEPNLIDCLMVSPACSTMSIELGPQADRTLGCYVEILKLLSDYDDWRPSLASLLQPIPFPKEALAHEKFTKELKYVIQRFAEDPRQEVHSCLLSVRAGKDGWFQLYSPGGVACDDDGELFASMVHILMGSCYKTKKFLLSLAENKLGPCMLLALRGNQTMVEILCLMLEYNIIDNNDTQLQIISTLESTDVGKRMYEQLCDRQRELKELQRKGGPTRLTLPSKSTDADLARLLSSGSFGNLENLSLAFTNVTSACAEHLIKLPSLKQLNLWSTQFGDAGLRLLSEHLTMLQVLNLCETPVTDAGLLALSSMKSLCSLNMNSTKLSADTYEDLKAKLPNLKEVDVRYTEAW
Sequence of UniProt Q96BY6 (Q96BY6 whole entry, looked up): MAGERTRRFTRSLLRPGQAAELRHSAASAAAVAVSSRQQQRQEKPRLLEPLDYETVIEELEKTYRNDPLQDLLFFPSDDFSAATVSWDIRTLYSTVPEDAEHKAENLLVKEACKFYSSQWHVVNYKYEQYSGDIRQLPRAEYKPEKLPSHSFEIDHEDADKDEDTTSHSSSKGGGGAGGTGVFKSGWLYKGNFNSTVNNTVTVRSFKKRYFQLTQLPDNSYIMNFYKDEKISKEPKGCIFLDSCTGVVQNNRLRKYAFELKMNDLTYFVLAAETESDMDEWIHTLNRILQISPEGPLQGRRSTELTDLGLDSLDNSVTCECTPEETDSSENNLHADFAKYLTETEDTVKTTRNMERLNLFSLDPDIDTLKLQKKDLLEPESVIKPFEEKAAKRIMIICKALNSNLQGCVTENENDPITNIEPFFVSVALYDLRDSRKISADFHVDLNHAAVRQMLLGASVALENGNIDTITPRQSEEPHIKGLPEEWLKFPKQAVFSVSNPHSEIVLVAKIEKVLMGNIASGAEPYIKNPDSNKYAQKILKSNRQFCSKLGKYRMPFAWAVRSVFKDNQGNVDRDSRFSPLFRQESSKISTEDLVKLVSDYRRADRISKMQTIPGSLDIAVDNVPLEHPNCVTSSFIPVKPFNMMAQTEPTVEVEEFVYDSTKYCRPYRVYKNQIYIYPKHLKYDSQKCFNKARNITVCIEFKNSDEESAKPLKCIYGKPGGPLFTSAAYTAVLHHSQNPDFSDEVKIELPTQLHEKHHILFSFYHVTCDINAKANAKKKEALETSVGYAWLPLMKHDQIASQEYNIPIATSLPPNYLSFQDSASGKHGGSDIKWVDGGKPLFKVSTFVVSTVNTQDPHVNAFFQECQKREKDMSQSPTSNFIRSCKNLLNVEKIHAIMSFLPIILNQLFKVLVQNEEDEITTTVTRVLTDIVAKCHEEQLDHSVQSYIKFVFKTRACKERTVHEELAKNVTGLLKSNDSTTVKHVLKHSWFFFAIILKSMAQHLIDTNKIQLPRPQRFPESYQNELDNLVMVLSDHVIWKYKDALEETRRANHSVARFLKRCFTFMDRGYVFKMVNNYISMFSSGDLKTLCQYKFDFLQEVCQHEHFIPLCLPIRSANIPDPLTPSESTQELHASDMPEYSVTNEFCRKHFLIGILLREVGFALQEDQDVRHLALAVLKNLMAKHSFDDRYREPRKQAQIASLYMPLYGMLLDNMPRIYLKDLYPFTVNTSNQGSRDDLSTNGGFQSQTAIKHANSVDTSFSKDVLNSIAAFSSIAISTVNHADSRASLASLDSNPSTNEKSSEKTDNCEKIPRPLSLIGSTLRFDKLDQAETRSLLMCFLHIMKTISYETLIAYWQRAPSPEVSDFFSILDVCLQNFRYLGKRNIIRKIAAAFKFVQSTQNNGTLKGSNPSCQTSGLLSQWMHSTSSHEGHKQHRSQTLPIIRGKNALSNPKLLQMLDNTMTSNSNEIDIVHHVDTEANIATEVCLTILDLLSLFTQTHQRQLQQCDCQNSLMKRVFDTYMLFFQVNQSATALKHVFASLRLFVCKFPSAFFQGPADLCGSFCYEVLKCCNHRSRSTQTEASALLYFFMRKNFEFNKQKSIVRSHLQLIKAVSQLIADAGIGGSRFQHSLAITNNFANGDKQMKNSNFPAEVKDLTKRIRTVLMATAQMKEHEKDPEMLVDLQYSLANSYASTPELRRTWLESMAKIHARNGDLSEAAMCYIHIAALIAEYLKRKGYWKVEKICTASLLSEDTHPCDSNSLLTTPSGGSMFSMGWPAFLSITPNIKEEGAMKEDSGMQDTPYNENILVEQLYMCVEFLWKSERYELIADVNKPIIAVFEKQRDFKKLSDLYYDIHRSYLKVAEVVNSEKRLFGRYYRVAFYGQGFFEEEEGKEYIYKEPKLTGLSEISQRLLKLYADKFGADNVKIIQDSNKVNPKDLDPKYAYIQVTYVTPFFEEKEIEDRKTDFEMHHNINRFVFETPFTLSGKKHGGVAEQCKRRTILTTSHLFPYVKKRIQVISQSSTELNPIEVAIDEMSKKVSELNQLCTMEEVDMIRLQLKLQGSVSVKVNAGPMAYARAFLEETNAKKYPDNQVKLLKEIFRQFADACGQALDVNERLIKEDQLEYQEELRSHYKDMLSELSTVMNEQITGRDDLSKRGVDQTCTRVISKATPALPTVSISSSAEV
Sequence of UniProt Q9HCG8 (Q9HCG8 whole entry, looked up): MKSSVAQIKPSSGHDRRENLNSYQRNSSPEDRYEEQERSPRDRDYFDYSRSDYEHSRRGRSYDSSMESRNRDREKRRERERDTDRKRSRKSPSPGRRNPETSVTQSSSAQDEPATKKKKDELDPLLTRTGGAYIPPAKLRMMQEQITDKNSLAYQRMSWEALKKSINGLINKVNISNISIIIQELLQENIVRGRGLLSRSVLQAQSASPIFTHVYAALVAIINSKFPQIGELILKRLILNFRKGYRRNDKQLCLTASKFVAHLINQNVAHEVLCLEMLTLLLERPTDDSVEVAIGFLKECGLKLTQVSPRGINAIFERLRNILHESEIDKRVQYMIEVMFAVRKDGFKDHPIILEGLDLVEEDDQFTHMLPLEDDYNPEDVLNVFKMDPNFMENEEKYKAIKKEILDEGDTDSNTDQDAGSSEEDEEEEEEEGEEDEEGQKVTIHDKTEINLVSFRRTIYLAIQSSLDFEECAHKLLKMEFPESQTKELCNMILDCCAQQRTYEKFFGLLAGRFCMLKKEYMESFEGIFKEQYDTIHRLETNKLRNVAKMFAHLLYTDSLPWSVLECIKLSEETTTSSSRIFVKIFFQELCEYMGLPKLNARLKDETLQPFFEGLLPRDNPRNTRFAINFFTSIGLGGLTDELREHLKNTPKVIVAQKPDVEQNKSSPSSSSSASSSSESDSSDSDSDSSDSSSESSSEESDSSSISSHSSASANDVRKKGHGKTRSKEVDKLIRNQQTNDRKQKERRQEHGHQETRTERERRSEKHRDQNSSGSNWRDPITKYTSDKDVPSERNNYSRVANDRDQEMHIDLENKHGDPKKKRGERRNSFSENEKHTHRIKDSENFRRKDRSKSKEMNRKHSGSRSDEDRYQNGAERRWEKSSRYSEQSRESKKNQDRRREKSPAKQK

Compound in the assay: CC1=C(C=C(C=C1)NC(=O)C2=CC(=CC=C2)C(C)(C)C#N)NC3=CC4=C(C=C3)N=CN(C4=O)C
The assay is described as follows: log2 fold change, soluble protein after heating vs DMSO (PISA); higher = thermal stabilisation; K562 lysate, 10 uM; active = over 0.2 and 3.5 SD of the protein, either way, in both replicates (recomputed). In outline: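 Dounce homogenisation of K562 pellets in PBS pH 7.4 with 1 mM MgCl2 produced a crude extract, used at 1 mg/mL protein. Exposure to 10 μM compound lasted 30 min, and aliquots were then heated for 3 min across 48°C-58°C, pooled and brought to 0.5% NP-40 at 4°C. The supernatant after 21,000xg for 90 min was quantified by TMTpro 16plex LC-MS/MS with channel sums equalised. Duplicate values are given as log-two fold change in thermal stability relative to solvent controls.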
Take DLGAP5 (UniProt Q15398): the log2 fold change was -0.012. As for DCTN1 (UniProt Q14203), the figure is -0.013.

Take DOCK10 (UniProt Q96BY6): the log2 fold change was 0.246.

In the case of DFFB (UniProt O76075), the log2 fold change is 0.033. In the case of CWC22 (UniProt Q9HCG8) it was -0.002. In the case of CHMP4A isoform 2 (UniProt Q9BY43) it was 0.036; in that of DDX54 isoform 2 (UniProt Q8TDD1), -0.054; in that of DLG3 isoform 2 (UniProt Q92796), -0.023.

As for COG3 (UniProt Q96JB2), the log2 fold change is 0.02.

For the target CMPK2 (UniProt Q5EBM0), the log2 fold change is 0.009. As for CNOT6L (UniProt Q96LI5), the figure is 0.008. In the case of CSK (UniProt P41240) it was 0.626 (active); in that of CYP24A1 (UniProt Q07973), 0.183; in that of DAZAP1 (UniProt Q96EP5), -0.359 (active). In the case of CNIH4 (UniProt Q9P003) it was -0.008. Consider DNM2 (UniProt P50570), for which the log2 fold change was -0.016.

Take CMIP (UniProt Q8IY22): the log2 fold change was 0. As for COQ9 (UniProt O75208), the figure is -0.024; as for CNOT2 (UniProt Q9NZN8), 0.006. For DOCK8 (UniProt Q8NF50), the log2 fold change is 0.004.

For CSNK2B (UniProt P67870), the log2 fold change is -0.004.

In the case of CPT1A (UniProt P50416), the log2 fold change is -0.05. As for DNAH10 (UniProt Q8IVF4), the figure is 0.137.
